HEK cytotox = Cytotoxic Profiling in HEK 293 Cell Line of Diverse Libraries Using Quantitative High-Throughput Screening. HEK 293 viability, ATP luminescence (CellTiter-Glo), 48-72 h. Potency, µM (doses to about 115 µM), usual class: inhibitors. 94,000 tested, 6.6% active. AID 1345083, 2018; further: nearly all actives have a fitted effect of over 60% in size
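250 HEK 293 cells/well; compound by pintool; incubated 48 or 72 hr at 37 degree Celsius; CellTiter-Glo added, 10 min RT, luminescence imaged.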
Luciferase inh = Firefly luciferase inhibition profiling of diverse chemical library using quantitative high-throughput screening | Luciferin 4-monooxygenase (Photinus pyralis), P08659 | purified P. pyralis luciferase, luminescence, biochemical | Potency, µM (highest dose often 115 µM), most hits filed as inhibitors | 76,000 tested, 2.5% active; further: nearly all actives have a fitted effect of over 65% in size
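Luminescence read by CCD imager after adding enzyme (10nM final) to wells holding compound, titrated in qHTS. Substrates 10uM each D-luciferin and ATP; buffer 50mM Tris acetate pH 7.5, 10mM Mg acetate, Tween-20, BSA.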
NPR1 antag = Natriuretic polypeptide receptor (hNpr1) antagonism - Primary qHTS | Atrial natriuretic peptide receptor 1 (Homo sapiens), P16066 | HEK293 hNpr1 GloSensor cGMP, ANP-stimulated luminescence | Potency, µM (series often up to 46.3 µM), hits mostly inhibitors | 76,000 tested, 1.6% active; calls by dose curve; further: nearly all actives have a fitted effect of over 60% in size
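Compound pre-incubated 30 min at room temperature on GloSensor-loaded HEK293 cells stably carrying hNpr1 and the pGS-40F cGMP biosensor. Stimulation uses hNppA at 0.1 nM final; luminescence is taken at baseline and 20 min post-agonist.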
NIH3T3 tox = Cytotoxic Profiling in NIH 3T3 Cell Line of Diverse Libraries Using Quantitative High-Throughput Screening | NIH 3T3 viability, CellTiter-Glo ATP luminescence, 48-72 h | Potency, µM (top dose mostly 96.7 µM), hits mostly inhibitors | 94,000 tested, 4.3% active; further: nearly all actives have a fitted effect of over 55% in size
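ATP-dependent luminescence (CellTiter-Glo) served as the viability signal for NIH 3T3 cells treated with compound for 48 or 72 hr at 37 °C.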
GPT2 inhibitor = Primary qHTS assay for inhibitors of Glutamate pyruvate transaminase 2 (GPT2). Recombinant GPT2, coupled pyruvate oxidase/HRP Amplex Red fluorescence. Potency, µM (titrated, usually from 57.7 µM), usual class: inhibitors. 100,000 tested, 0.25% active; further: nearly all actives have a fitted effect of over 60% in size
Target sequence (Q8TD30 whole entry, looked up): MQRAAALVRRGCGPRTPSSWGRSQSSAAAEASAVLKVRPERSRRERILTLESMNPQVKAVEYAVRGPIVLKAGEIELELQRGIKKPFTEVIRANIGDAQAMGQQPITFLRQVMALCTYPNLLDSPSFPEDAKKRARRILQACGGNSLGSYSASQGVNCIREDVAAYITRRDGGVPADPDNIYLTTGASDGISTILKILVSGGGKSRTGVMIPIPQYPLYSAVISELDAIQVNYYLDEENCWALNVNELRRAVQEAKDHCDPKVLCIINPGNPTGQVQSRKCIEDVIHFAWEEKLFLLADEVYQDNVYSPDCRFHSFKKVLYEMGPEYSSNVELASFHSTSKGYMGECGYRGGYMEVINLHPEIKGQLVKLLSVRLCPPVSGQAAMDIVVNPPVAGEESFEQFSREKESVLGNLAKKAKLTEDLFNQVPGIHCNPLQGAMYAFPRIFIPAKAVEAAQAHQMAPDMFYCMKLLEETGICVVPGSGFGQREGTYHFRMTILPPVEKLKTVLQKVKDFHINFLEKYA
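Fluorescence read-out: pyruvate from GPT2 turnover coupled to pyruvate oxidase, HRP and Amplex Red (0.2mM ThPP, 0.2U/mL PO and HRP, 50uM Amplex final). Substrates 250uM a-KG, 2mM L-alanine; enzyme 10ng/uL; 30 min RT.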
Hits are given with their value; - = inactive; ? = inconclusive; . = no result shown; ! = a repeat was not active. This is a sample that favours compounds with a hit; in the whole collection about 10% have one here. Unless noted, the call rests on the fitted dose curve; in most records, active means well fitted curve in the direction sought with a large enough effect; inconclusive means small, poorly fitted or top-dose-only effect, or another doubt; inactive means no such curve, though single readings can be large; an effect the other way counts as inactive or inconclusive.

SMILES	HEK cytotox	Luciferase inh	NPR1 antag	NIH3T3 tox	GPT2 inhibitor
Cc1ccc(CN2C[C@@H]3C(C(N)=O)=NO[C@@H]3C2)nc1	-	-	-	112µM	-
COc1ccc(NC(=O)OC[C@H]2C[C@@H]3CCN2C[C@@H]3c2cc(-c3ccc(N(C)C)cc3)nc(C)n2)cc1	17.8µM	-	-	15.8µM	-
O=C1NCCCCCCN(Cc2cccnc2)[C@H]2CCC[C@@H]12	-	-	-	?	-
CC(C)NC(=O)OC[C@H]1C[C@@H]2CCN1C[C@@H]2c1cc(-c2ccc3ccccc3c2)nn1C	28µM	40µM	-	28µM	?
COc1ccc(-c2cc([C@H]3CN4CC[C@H]3C[C@@H]4CNS(=O)(=O)c3ccc(C)cc3)n(C)n2)cc1OC	39.8µM	-	-	22.4µM	?
COc1ccccc1-c1cc([C@H]2CN3CC[C@H]2C[C@@H]3CNS(=O)(=O)c2ccccc2)n(C)n1	?	-	-	31.6µM	-
CC(=O)O[C@H]1C[C@]2(O)[C@@H]3CC[C@@H]4C[C@@H](O)CC[C@]4(C)[C@H]3CC[C@]2(C)[C@H]1c1ccc(=O)oc1	.	.	.	.	-
COc1ccccc1-c1cc([C@H]2CN3CC[C@H]2C[C@@H]3CNS(C)(=O)=O)n(C)n1	-	-	-	-	-
CC[C@H]1CN2CC[C@H]1C[C@@H]2COC(=O)Nc1cccc2ccccc12	?	-	-	50.1µM	-
CN1C(=O)[C@]23CC4C(C)(C)[C@@]5(C[C@@]41CN2CC[C@@]3(C)O)C(=O)Nc1c5ccc2c1OC=CC(C)(C)O2 (some centres not stated)	.	.	.	.	-
Cc1ccccc1S(=O)(=O)N1[C@H]2CC[C@@H]1c1cnc(-c3ccccc3)nc1C2	25µM	-	?	?	-
COc1ccc2c(c1OC)CN1CCc3cc4c(cc3C1C2)OCO4 (configuration not stated)	.	.	.	.	-
COc1ncc(-c2cnc3[nH]cc(CC(=O)N4CCN(C)CC4)c3c2)cn1	-	-	-	?	-
Cc1cccc(NC(=O)N2[C@H]3CC[C@@H]2c2cnc(-c4ccccc4)nc2C3)c1	40µM	-	-	?	-
CN1CCN(C(=O)Cc2c[nH]c3ncc(-c4cccc(Cl)c4)cc23)CC1	89µM	-	-	50µM	?
C=CCN(C)C(=O)[C@H]1CN2CCC1C[C@@H]2Cn1cc(COC)nn1 (some centres not stated)	-	-	-	-	-
CC1CCN(C[C@H]2CN3CC[C@H]2C[C@@H]3CNC(=O)c2ccc(C(F)(F)F)cc2)CC1	?	-	-	?	-
Cc1ccccc1-c1cnc2[nH]cc(CC(=O)N3CCN(C)CC3)c2c1	?	-	-	?	-
CC[C@H]1CN2CC[C@H]1C[C@@H]2COC(=O)Nc1ccc(C(C)(C)C)cc1	39.8µM	?	-	39.8µM	-
CN(C)C(=O)[C@H]1CN2CCC1C[C@@H]2Cn1cc(CCO)nn1 (some centres not stated)	-	-	-	-	-
O=C(CCc1c[nH]c2ccccc12)N1[C@H]2CC[C@@H]1c1cnc(-c3ccc(F)cc3)nc1C2	?	?	-	?	-
CC(C)CN1Cc2ccccc2-n2ccnc2C12CCN(C(=O)c1ccccc1F)CC2	-	-	-	-	-
COCC(=O)NC[C@H]1C[C@@H]2CCN1C[C@@H]2c1cc(-c2ccc3ccccc3c2)nn1C	50.1µM	?	-	35.5µM	-
CCS(=O)(=O)N1[C@H]2CC[C@@H]1c1cnc(-c3ccc(F)cc3)nc1C2	40µM	-	?	-	?
CN1CCN(C(=O)Cc2c[nH]c3ncc(-c4ccc(F)c(Cl)c4)cc23)CC1	79µM	-	-	28µM	-
SMILES	HEK cytotox	Luciferase inh	NPR1 antag	NIH3T3 tox	GPT2 inhibitor
Cn1nc(C2CCCC2)cc1[C@H]1CN2CC[C@H]1C[C@@H]2CNS(=O)(=O)c1ccccc1	100µM	-	-	112µM	-
CC[C@H]1CN2CC[C@H]1C[C@@H]2CNS(=O)(=O)c1ccc2ccccc2c1	?	-	-	-	-
CC(=O)C1CCC2C3CCC4C[C@@H](O)CCC4(C)C3CCC12C (some centres not stated)	.	.	.	.	-
Cc1nc(-c2ccc(N(C)C)cc2)cc([C@H]2CN3CC[C@H]2C[C@@H]3CNC(=O)c2ccco2)n1	?	?	-	?	-
CN(C[C@H]1CN2CC[C@H]1C[C@@H]2CNC(=O)c1ccc(C(F)(F)F)cc1)c1ccccc1	28.2µM	-	?	44.7µM	-
COc1ccc2c(c[n+](C)c3c4cc5c(cc4ccc23)OCO5)c1OC	.	.	.	.	10µM!
COc1ccc(-c2cc([C@H]3CN4CC[C@H]3C[C@@H]4CNS(=O)(=O)c3ccccc3)n(C)n2)cc1OC	?	-	-	?	-
O=C(NC[C@H]1C[C@@H]2CCN1C[C@@H]2CN1CCC(Cc2ccccc2)CC1)c1ccc(C(F)(F)F)cc1	79.4µM	-	-	?	-
CCN1CCCCC12Cc1ccccc1CN(C(=O)Cc1ccccc1)C2 (configuration not stated)	-	.	.	-	-
COc1ccccc1-c1cc([C@H]2CN3CC[C@H]2C[C@@H]3COC(=O)Nc2ccccc2)n(C)n1	?	-	-	?	-
C=C[C@H]1CN2CC[C@H]1C[C@@H]2CNCc1ccc(OC(F)(F)F)cc1	?	-	-	?	-
CC[C@H]1CN2CC[C@H]1C[C@@H]2CNCc1ccc(C(F)(F)F)cc1	?	-	-	89µM	?
Cc1ccccc1C(=O)N1CCC2(CC1)c1nccn1-c1ccccc1CN2CC(C)C	44.7µM	-	-	?	-
Cc1ccc(C)c(S(=O)(=O)N2[C@H]3CC[C@@H]2c2cnc(-c4ccccc4)nc2C3)c1	-	-	?	-	-
CN1CCN(C(=O)Cc2c[nH]c3ncc(-c4cccc(F)c4)cc23)CC1	-	-	-	?	-
O=C(O)C1=NOC2CN(Cc3ccccn3)CC12 (configuration not stated)	-	.	.	-	-
CN1C(=O)CO[C@H]2CN(C3CCC3)C[C@H]21	-	-	-	-	-
COc1cc(NC(=O)OC[C@H]2C[C@@H]3CCN2C[C@@H]3c2cc(-c3ccc(N(C)C)cc3)nc(C)n2)cc(OC)c1	5.62µM	?	?	7.94µM	-
CC[C@H]1CN2CC[C@H]1C[C@@H]2CNC(=O)Nc1ccc(Br)cc1	-	-	-	-	-
